Test systems include SK-MEL-2 melanoma; EKVX NSCLC; SN12C renal; UO-31 renal; TK-10 renal; ACHN renal; CAKI-1 renal; A498 renal; MOLT-4 leukemia; SR leukemia; RPMI-8226 leukemia; OVCAR-8 ovarian; OVCAR-5 ovarian; OVCAR-4 ovarian; SK-OV-3 ovarian; OVCAR-3 ovarian; HS 578T breast; NCI/ADR-RES ovarian; IGROV1 ovarian.
Common to all, as to experiment: NCI-60 one-dose screen, 48 h (100 = growth as untreated, 0 = no growth, -100 = all killed)
Holding throughout (settings): 10 µM

This is part of a sample that, as a whole, favours compounds with a hit. Of some 83,000 tested, about 20% had one in any assay.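 How to read the values: 0–100, growth inhibition (40 = 60% inhibited); 0, no net growth; -100 to 0, cell death (-40 = 40% of starting cells died; -100 = all dead).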 Unmarked numbers belong to inactive results. Active and inactive are the calls of the source. The calls were made as follows: active = growth percent below 10; inactive = the rest.

Regarding `COc1cc(-c2csc(NC(=O)Nc3cc(C(F)(F)F)cc(C(F)(F)F)c3)n2)cc(OC)c1OC`, the growth in the test with SK-MEL-2 melanoma is 7.21% (active); in the test with EKVX NSCLC, 4.59% (active); in the test with SN12C renal it was 7.93% (active); in the test on UO-31 renal, 7.12% (active); with TK-10 renal, 9.24% (active); with ACHN renal, 4.33% (active). Moreover, the growth with CAKI-1 renal is 10.4%; in the test with A498 renal it was 10.1%; with MOLT-4 leukemia it was 17.4%; in the test with SR leukemia, 16.5%; in the test on RPMI-8226 leukemia, -6.92% (active); in the test with OVCAR-8 ovarian, 19.4%. Further, the growth in the test on OVCAR-5 ovarian is 30.4%; in the test on OVCAR-4 ovarian, 21.1%; in the test on SK-OV-3 ovarian it was 0.491% (active); in the test with OVCAR-3 ovarian, -3.97% (active); with HS 578T breast, 31.2%; in the test with NCI/ADR-RES ovarian, 10.4%.
`COc1cc(-c2nc3ccccc3o2)cc(CN2CCCCC2)c1O`: the growth in the test on SK-MEL-2 melanoma was 89.3%; in the test with EKVX NSCLC, 66.5%; in the test on SN12C renal it was 62.1%; in the test on UO-31 renal it was 43.9%; in the test with TK-10 renal, 129%; with ACHN renal it was 64.8%. Further, the growth with CAKI-1 renal was 85.2%; in the test on A498 renal it was 55.2%; with MOLT-4 leukemia, 48.8%; with SR leukemia, 31.7%; with RPMI-8226 leukemia it was 45.1%; in the test on OVCAR-8 ovarian, 71.1%. For the same molecule, the growth is 110% in the test with OVCAR-5 ovarian; 118% in the test with SK-OV-3 ovarian; 82.1% with IGROV1 ovarian; 59% in the test with OVCAR-3 ovarian; 60.3% in the test on HS 578T breast; 79.7% in the test on NCI/ADR-RES ovarian.
`CCCCN(CCCC)C(=O)[C@H](CC)[C@@H]1CC[C@@H](C)[C@@H]([C@H](C)[C@@H](O)[C@@H](C)C(=O)[C@H](CC)C2O[C@]3(C=CC(=O)[C@]4(CC[C@@](C)([C@H]5CC[C@](O)(CC)[C@H](C)O5)O4)O3)[C@H](C)C[C@@H]2C)O1` (stereo partly drawn): the growth in the test on SK-MEL-2 melanoma is 26.2%; in the test with EKVX NSCLC, 27.7%; in the test with SN12C renal, 28.7%; in the test on UO-31 renal, 13.4%; with TK-10 renal, 42.6%; in the test with ACHN renal, 13.7%. The growth in the test on CAKI-1 renal is 21.6%; with A498 renal it was 41%; in the test on MOLT-4 leukemia it was 39.4%; in the test on SR leukemia, 75.1%; in the test with OVCAR-8 ovarian, 34.7%; in the test with OVCAR-5 ovarian it was 39.4%. For the same molecule, the growth in the test with OVCAR-4 ovarian is 42.7%; in the test on SK-OV-3 ovarian, 51.9%; in the test with IGROV1 ovarian, 59.3%; in the test with OVCAR-3 ovarian it was 31.5%; in the test with HS 578T breast, 43.1%; in the test with NCI/ADR-RES ovarian, 78.2%.
Consider `COc1cc(/C=C/c2cc(/C=C/c3ccc(O)c(OC)c3)n(C(=O)Nc3ccccc3Cl)n2)ccc1O`, for which the growth in the test with SK-MEL-2 melanoma was -12.3% (active); in the test on EKVX NSCLC, 17.7%; in the test on SN12C renal, 14.2%; in the test with UO-31 renal it was -34.8% (active); in the test on TK-10 renal, 16.1%; in the test on ACHN renal it was 12.8%. The growth is 7.29% (active) with CAKI-1 renal; -11.8% (active) in the test with A498 renal; -4.57% (active) in the test on MOLT-4 leukemia; -17.7% (active) with SR leukemia; -22.3% (active) in the test on RPMI-8226 leukemia; 1.5% (active) in the test on OVCAR-8 ovarian. The growth with OVCAR-5 ovarian is 13.2%; in the test with OVCAR-4 ovarian, 6.59% (active); with SK-OV-3 ovarian, -33.3% (active); in the test on IGROV1 ovarian it was -6.58% (active); with OVCAR-3 ovarian, -26.8% (active); in the test on HS 578T breast, -4.71% (active). Besides, the growth with NCI/ADR-RES ovarian was 20.8%.
As for `Cc1ccc(/C=C/C(=O)C(=O)/C=C/c2ccc(C)cc2)cc1`, the growth with SK-MEL-2 melanoma was 105%; in the test with EKVX NSCLC it was 92.7%; with SN12C renal, 105%; in the test with UO-31 renal, 89.7%; with TK-10 renal, 92%; with ACHN renal, 104%. For the same molecule, the growth is 94.8% in the test on CAKI-1 renal; 101% with A498 renal; 91.8% in the test on MOLT-4 leukemia; 68% with SR leukemia; 45.2% in the test on RPMI-8226 leukemia; 109% with OVCAR-8 ovarian. The growth is 97.8% in the test on OVCAR-5 ovarian; 98.6% in the test with OVCAR-4 ovarian; 109% in the test on SK-OV-3 ovarian; 112% in the test with OVCAR-3 ovarian; 92.6% with HS 578T breast; 103% in the test with NCI/ADR-RES ovarian.
Turning to `COc1ccc(-c2cc(-c3ccc(OC)c(OC)c3)nc(SCCCC(=O)NO)n2)cc1`, the growth in the test with SK-MEL-2 melanoma is -5.66% (active); in the test with EKVX NSCLC, -15.3% (active); in the test on SN12C renal, 5.59% (active); in the test on UO-31 renal it was -74.3% (active); with TK-10 renal it was -0.0305% (active); in the test on ACHN renal it was -24.9% (active). For the same molecule, the growth was -29.2% (active) with CAKI-1 renal; -32.4% (active) in the test with A498 renal; 7.15% (active) in the test on MOLT-4 leukemia; 15.1% in the test with SR leukemia; 10.4% with OVCAR-8 ovarian; 15.9% in the test with OVCAR-5 ovarian. Besides, the growth in the test on OVCAR-4 ovarian is 13.1%; with SK-OV-3 ovarian, -21.3% (active); in the test on IGROV1 ovarian, -25.1% (active); in the test with OVCAR-3 ovarian, -24% (active); with HS 578T breast it was 4.08% (active); with NCI/ADR-RES ovarian, -34.7% (active).
For the molecule `CC(=O)N[C@H](C(=O)N[C@@H](CCCNC(=N)N)C(=O)N[C@@H](CCCCN)C(=O)N[C@@H](CCCNC(=N)N)C(=O)N[C@]1(C)CCCCCC/C=C\CCC[C@@](C)(C(=O)N[C@@H](CCCNC(=N)N)C(=O)N[C@@H](CCC(=O)O)C(=O)N[C@@H](CC(C)C)C(=O)N[C@H](C(=O)N[C@@H](CCC(=O)O)C(N)=O)C(C)C)NC(=O)[C@H](CCC(N)=O)NC(=O)[C@H](CC(C)C)NC(=O)[C@H](CC(C)C)NC(=O)[C@H](CCCNC(=N)N)NC(=O)[C@H](CCCNC(=N)N)NC(=O)[C@H](CC(C)C)NC1=O)C(C)C`, the growth with SK-MEL-2 melanoma is 53.5%; in the test on EKVX NSCLC, -22.3% (active); in the test with SN12C renal, -41.3% (active); with UO-31 renal, 50.1%; in the test with TK-10 renal, -43% (active); with ACHN renal, 9.21% (active). For the same molecule, the growth in the test on CAKI-1 renal is 16.1%; in the test on A498 renal, 1.28% (active); in the test with MOLT-4 leukemia it was 34.6%; with SR leukemia it was 15.4%; with RPMI-8226 leukemia, 20.9%; in the test with OVCAR-8 ovarian, -15.5% (active). Further, the growth with OVCAR-5 ovarian was 38.3%; in the test with OVCAR-4 ovarian, 39.6%; with SK-OV-3 ovarian, 53.1%; in the test on IGROV1 ovarian, 58.8%; in the test with OVCAR-3 ovarian it was -38.9% (active); in the test with HS 578T breast, -33.9% (active). In the test on NCI/ADR-RES ovarian, the growth was 7.03% (active).

(Values after PubChem BioAssay (NCI).)
